PLAP activator = activates human placental alkaline phosphatase. P05187. purified PLAP enzyme, luminescent substrate read-out; stronger effect = higher value. activation fold at 20 µM. 96,000 compounds, 1.2% hits. AID 696; in the data active = activation fold above about 2
CYP2C9 inh = blocks human cytochrome P450 2C9; P11712; inhibition, % at 5 µM; AID 777; CYP2C9 Supersomes, luciferin-H conversion, luminescence; 96,000 compounds, 20% hits;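 active = blocking of liver enzyme CYP2C9 beyond about 50% at 5 µM, limit read from the data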
CYP2C19 inhib = human CYP2C19 inhibition; CYP2C19 Supersomes, luciferin-H EGE luminescence, 30 min; inhibition, % at 5 µM; 96,000 compounds, 21% hits;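 active = CYP2C19 inhibition above a set limit at 5 µM in the primary screen, cut at about 50% in these data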
Target sequence (P33261 whole entry, looked up): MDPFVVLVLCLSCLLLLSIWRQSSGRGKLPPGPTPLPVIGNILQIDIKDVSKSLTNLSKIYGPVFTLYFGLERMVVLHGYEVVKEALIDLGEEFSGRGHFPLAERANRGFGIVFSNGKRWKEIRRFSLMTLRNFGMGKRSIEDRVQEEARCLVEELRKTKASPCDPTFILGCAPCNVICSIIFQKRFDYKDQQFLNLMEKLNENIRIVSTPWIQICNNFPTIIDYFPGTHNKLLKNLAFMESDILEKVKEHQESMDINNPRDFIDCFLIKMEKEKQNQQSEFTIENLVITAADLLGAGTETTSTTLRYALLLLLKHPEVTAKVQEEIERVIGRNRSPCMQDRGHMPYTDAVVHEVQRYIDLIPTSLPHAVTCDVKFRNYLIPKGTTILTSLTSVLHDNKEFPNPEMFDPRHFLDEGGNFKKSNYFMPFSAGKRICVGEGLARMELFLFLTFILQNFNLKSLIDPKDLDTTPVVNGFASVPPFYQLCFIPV
CYP2C9 activ = activators of human CYP2C9; P11712; recombinant CYP2C9, luciferin-H conversion, luminescence; stronger effect = higher value; factor 1 = untreated enzyme, 0 = blocked; activation factor at 5 µM; 96,000 compounds, 1.4% hits;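 active = activation factor of 2 or more for CYP2C9 at a 5 µM dose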
CYP2C19 activ = increases human CYP2C19 enzyme activity; P33261; recombinant CYP2C19, luciferin-H EGE luminescence; stronger effect = higher value; 0 = fully inhibited enzyme, 1 = untreated enzyme; activation factor at 5 µM; 96,000 tested, under 10 active; AID 1025;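 active = activation factor of at least 2 at 5 µM in the primary screen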
Each line names hits and unclear results; the compound was inactive in the other large screens. A selection: hits, their analogues and other compounds. The true share with any hit is near 31%.

COc1ccc(S(=O)(=O)n2ccc(C)n2)cc1C	CYP2C19 inhib 50.2, CYP2C9 activ 2.4
O=C(CSc1ncn[nH]1)Nc1nc(-c2ccccc2)cs1	PLAP activator 2.8, CYP2C19 inhib 64
CCCC(=O)N(Cc1cc2ccccc2[nH]c1=O)c1ccccc1OC	CYP2C9 inh 87, CYP2C19 inhib 65
CCCCOCCCNC(=O)C1CCCCC1	none
COc1ccc(Cn2nnnc2C(c2ccccc2Cl)N2CCN(C3CCCC3)CC2)cc1 (configuration not stated)	CYP2C19 inhib 78
COc1ccc(S(=O)(=O)N(Cc2cc3ccc(OC)cc3[nH]c2=O)CC2COCCO2)cc1 (configuration not stated)	CYP2C9 inh 75
O=S(=O)(c1ccccc1)c1cnc(-c2cccnc2)nc1-c1ccc(Cl)c(Cl)c1	CYP2C9 inh 63.9, CYP2C19 inhib 71.9
Cc1ccc2cc(C#N)c(N3CCCN(C(=O)C4CCCO4)CC3)nc2c1C (configuration not stated)	CYP2C9 inh 82, CYP2C19 inhib 85
N=c1n(CCN2CCCCC2)c2ccccc2n1CC(O)c1ccc(Cl)c(Cl)c1 (configuration not stated)	PLAP activator 2.1, CYP2C9 inh 82
COc1ccc(N(CC(=O)N2CCN(c3ccccc3)CC2)S(=O)(=O)c2c(C)noc2C)cc1	CYP2C19 inhib 65
COc1cc2c(cc1OC)CN(C(=O)CSc1nnc(C)s1)CC2	none
CCOC(=O)C1CCN(CC(=O)c2c(C)[nH]c3ccccc23)CC1	none
OCCn1c(SCCOc2ccccc2F)nc2ccccc21	CYP2C9 inh 52, CYP2C19 inhib 94
O=C(c1ccccc1F)N1CCN(Cc2ccccc2F)CC1	CYP2C9 inh 59, CYP2C19 inhib 96
Cc1ccc(O)c(Sc2cc(C)ccc2O)c1	PLAP activator 2.5, CYP2C9 inh 95.7, CYP2C19 inhib 97.2
C=CCN1C(=O)N(/C=C/C)c2cccc3cccc1c23	none
O=C(c1ccco1)N1CCN(c2ncnc3c2[nH]c2ccccc23)CC1	CYP2C19 inhib 67
C=CCn1c(SCC(=O)Nc2cc(C)cc(C)c2)nnc1-c1cnccn1	none
COC(=O)Nc1ccc(S(=O)(=O)N2CCN(c3ccc(F)cc3)CC2)cc1	none
COc1cccc(/C=N/NC(=O)CSc2nnc(C)n2-c2ccccc2)c1O	PLAP activator 2.1
Cc1ccc(N2CC(C(=O)Nc3cccc(F)c3)CC2=O)cc1 (configuration not stated)	CYP2C9 inh 56, CYP2C19 inhib 55
COC(=O)c1ccc(NC(=O)CSCc2ccccc2C)cc1	CYP2C9 inh 92, CYP2C19 inhib 94
Cc1ccc2[nH]c(=O)c(CN(CCO)Cc3nnnn3CCc3ccccc3)cc2c1	CYP2C19 inhib 70.8
CS(=O)(=O)c1cnc(-c2ccccc2)nc1Oc1ccc(Cl)cc1	none
Cc1ccc(C(C(=O)NCc2ccco2)N(C(=O)CNC(=O)c2cccs2)c2ccc(C)cc2C)cc1 (configuration not stated)	none
CC(Oc1ccc(Cl)cc1Cl)C(=O)Nc1ncccn1 (configuration not stated)	CYP2C19 inhib 69
COc1ccc(Sc2ccccc2CN(C)C)cc1OC	CYP2C19 inhib 57.1
Cc1cc(C)c2nc(C(F)(F)F)nc(NCCCN3CCOCC3)c2c1	none
CCOC(=O)c1[nH]c2ccccc2c1NC(=O)NC1CCCCC1	CYP2C9 inh 55.0
Cn1ccnc1SCC(=O)c1ccc(Br)cc1	CYP2C19 inhib 93
O=C(NCc1cccnc1)C1CCCN(S(=O)(=O)c2ccc(Cl)cc2)C1 (configuration not stated)	CYP2C9 inh 77.4, CYP2C19 inhib 85.3
O=C(Nc1ccc2c(c1)oc1ccccc12)C1CC1	none
COc1ccc(NC(=O)COC(=O)c2ccc(Br)o2)cc1OC	none
O=C(CCC(=O)c1cccs1)OCC(=O)N1CCN(C(=O)c2ccco2)CC1	none
O=C(Nc1ccccc1)ON=C1c2ccccc2-c2ccccc21	CYP2C9 inh 72.0
O=C(CSc1nc2ccsc2c(=O)n1Cc1ccccc1)NCc1ccco1	none
O=C(OCn1ncc(Br)c(Br)c1=O)c1c(F)cccc1F	CYP2C19 inhib 83.3
COc1ccc(Cc2nn3c(-c4ccccc4OC)nnc3s2)cc1	CYP2C9 inh 60.0, CYP2C19 inhib 82.0
O=C(C1COc2ccccc2O1)N1CCCC1 (configuration not stated)	none
O=C(NCCc1ccc(F)cc1)N1CCOCC1	none
OC(CNc1nc2ccccc2s1)c1ccccc1 (configuration not stated)	CYP2C9 inh 70, CYP2C19 inhib 95
Cc1noc(C)c1CN1C(=O)NC(Cc2ccccc2)(Cc2ccccc2)C1=O	none
COc1ccc(-c2ncc3ccccn23)cc1	CYP2C19 inhib 62.0
CCc1cccc(NC(=O)Cn2ncn3c(cc4ccccc43)c2=O)c1	none
CCOC(=O)c1ccccc1NC(=O)CN(c1ccccc1OC)S(C)(=O)=O	none
CCOc1cc(NS(=O)(=O)c2ccc(Cl)cc2)c(OCC)cc1NC(=O)CC(C)C	none
CSc1nsc(SCC(=O)Nc2ccc(C(C)=O)cc2)n1	CYP2C9 inh 57.4
O=C(C1CCCN(S(=O)(=O)c2cccc3cccnc23)C1)N1CCN(c2ccccc2F)CC1 (configuration not stated)	CYP2C19 inhib 87.8
CN1CCN(C(=O)C23CCC(C)(c4nc5ccccc5nc42)C3(C)C)CC1 (configuration not stated)	none
CCOC(=O)c1ccc(NS(=O)(=O)c2cc(-c3nnnn3C(C)C)ccc2OC)cc1	CYP2C9 inh 91, CYP2C19 inhib 90
O=Cc1c(-[n+]2ccccc2)nc([O-])n1-c1ccccc1	none
COc1ccc(CCCC(=O)NC2CCCCC2C)c(C)c1 (configuration not stated)	none
COc1ccc(S(C)(=O)=O)cc1S(C)(=O)=O	none
COc1ccccc1Nc1nc2c(s1)CCC2	none
O=c1c2ccccc2c(/C=N/n2cnnc2)c(O)n1-c1ccccc1F	CYP2C9 inh 58.3
Cc1cc(C(=O)OCC(=O)N2CCOCC2)c2ccccc2n1	CYP2C9 activ 2
CCC(Sc1ncccc1C(=O)OC(C)C)C(=O)N1CCOCC1 (configuration not stated)	none
CCOc1cc(-c2cc(-c3ccc(C)cc3)nc(N)c2C#N)ccc1O	CYP2C9 inh 84.4
CC(C)OC(=O)c1cccnc1SCC(=O)N(C)c1ccccc1	CYP2C19 inhib 68.6
CC(Oc1ccc(Cl)cc1Cl)C(=O)NCc1ccncc1 (configuration not stated)	CYP2C9 inh 98, CYP2C19 inhib 100
CC(C)Cn1c(SC(C)C(=O)Nc2ccc3c(c2)OCCO3)nc2ccccc2c1=O (configuration not stated)	CYP2C9 inh 93, CYP2C19 inhib 83
Cc1nc(NCC2CCCO2)nc2c1C(=O)CC(C)(C)C2 (configuration not stated)	none
CCNc1nc(SCC(=O)OC)nc(N2CCOCC2)n1	none
O=C(CSc1nc2ccc([N+](=O)[O-])cc2[nH]1)NC1CCCCC1	CYP2C9 inh 62.3, CYP2C19 inhib 64.4
Cc1cc(C)cc(NC2=NC3(CCCCC3)N=C(N)N2)c1	PLAP activator 2.7

From PubChem
